Laboratory results as given in PubChem BioAssay (NCI).
About 79,000 compounds went through this panel and 15% of them were active in at least one assay; those are over-represented in the sample as a whole. A number with no mark means an inactive call. Active and inactive are the calls of the source. Rule as the data show it: active = growth inhibition above about 70%; inactive = the rest. Where a SMILES comes first, the peptide text is derived from it. The star is where a group is joined. Boc = CC(C)(C)OC(=O)*

How the values were obtained:
[1] = NCI Yeast Anticancer Drug Screen. Data for the rad50 strain (AID 155);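 also: 0% = growth of vehicle-only cultures of the same strain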; conditions: S. cerevisiae rad50 strain growth inhibition; at 50.0 µM; hits give high values
Method in brief: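 A DNA repair-deficient yeast mutant serves as the test organism; compound-induced growth inhibition is calculated against vehicle-treated cells.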

[2] = NCI Yeast Anticancer Drug Screen. Data for the mec2-1 strain (AID 157); conditions: S. cerevisiae mec2-1 strain, at 50.0 µM, hits give high values
Method in brief: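 Readout is yeast growth inhibition, normalised to vehicle-treated controls, in the mec2-1 strain exposed to compound.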

[3] = NCI Yeast Anticancer Drug Screen. Data for the sgs1 mgt1 strain (AID 161);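 also: 0% = growth of cultures given vehicle only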; conditions: S. cerevisiae sgs1 mgt1 strain, at 50.0 µM, hits give high values
Method in brief: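 Growth of a repair-deficient yeast mutant was monitored after compound treatment and expressed as inhibition relative to vehicle-treated cultures.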

[4] = NCI Yeast Anticancer Drug Screen. Data for the cln2 rad14 strain (AID 165);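 also: 0% = growth equal to vehicle treated cultures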; conditions: S. cerevisiae cln2 rad14 strain, at 50.0 µM, hits give high values
Method in brief: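 Relative to vehicle controls, growth inhibition of compound-treated cln2 rad14 yeast was recorded.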

[5] = NCI Yeast Anticancer Drug Screen. Data for the bub3 strain (AID 167); conditions: S. cerevisiae bub3 mutant strain, at 50.0 µM, hits give high values
Method in brief: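 Inhibition values come from growth of compound-treated mutant yeast normalised to vehicle-treated controls.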

[6] = NCI Yeast Anticancer Drug Screen. Data for the mlh1 rad18 strain (AID 175); conditions: S. cerevisiae mlh1 rad18 strain growth inhibition; at 50.0 µM; hits give high values
Method in brief: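 Test agents were incubated with a yeast strain of defined genotype (DNA damage repair defect). Inhibition of growth was derived by comparison with vehicle-exposed cultures.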

Compound | growth inhibition [1] | growth inhibition [2] [%] | growth inhibition [3] [%] | growth inhibition [4] [%] | growth inhibition [5] | growth inhibition [6]
CC(C)c1ccc([N+](=O)[O-])cc1 | 31.5% | 11.1 | 11.2 | 26.6 | 5.95% | 16.9%
O=C(NNC(=O)c1ccccc1Br)c1ccccc1 | -17.6% | -45 | -5.4 | 3.45 | -21.5% | -23.6%
O=C1c2ccccc2C(=O)N1CCCSc1ccccc1 | -10.2% | -12.7 | -21.9 | -15.6 | -32.4% | -33.9%
Cc1c([N+](=O)[O-])cc(C(C)(C)C)c(OS(=O)(=O)N(C)C)c1[N+](=O)[O-] | 34% | 10.4 | 34.5 | 13.1 | 18.1% | 26.6%
ClC1=C(Cl)C2(Cl)C=CC1(Cl)C2 | 4.05% | -3.05 | 4 | -14.2 | 1.9% | 6.6%
Cc1cc(Br)ccc1C1=C(O)C(=O)NC1=O | 5.55% | -10.4 | 10.7 | -32.3 | -1.7% | -5.4%
COc1cccc(/C=C\C(=O)c2ccccc(=O)c2O)c1OC | 34.5% | 23.4 | 36.8 | -5.4 | 40.5% | 40.9%
CCN(CC)C(=O)N1CCN(c2ccccc2)CC1 | -1.4% | 12.3 | -4.95 | 5.65 | 3.45% | -23.8%
COc1ccc(/C=C/C(=O)c2ccc(Cl)s2)cc1 | -18.2% | -4.75 | -5.8 | -34.3 | 20.4% | -4.5%
CNc1ccc(CC(=O)O)cc1 | -2.75% | 3.85 | -2.45 | -42 | -2.05% | 1.8%
COC(=O)c1cc(CC2Cc3cc4c(cc3C2)CCC4)cc2c1CCC2 | -16.7% | -8.85 | -29.1 | 15.3 | 0.7% | -1.25%
CCNC(C(=O)O)C1CCCCC1 (stereo unspecified) | -6.45% | -2.95 | -1.65 | 8.5 | -0.8% | -1.25%
COc1ccc(/C=C2\CCC(CCN(C)C)(C3=CCCC3)C2=O)cc1 (stereo unspecified) | 2.1% | -6.6 | 15 | 18.1 | -14.4% | 9.4%
O=C(O)CCNc1cccs1 | -19.6% | -1.75 | -26.5 | -63.8 | -4.85% | -19.9%
CCC(CC)=NNS(=O)(=O)c1cccc2ccccc12 | 10.7% | -12.4 | -11.7 | -15.7 | -17.9% | -0.1%
CCC1CCC2c3c([nH]c4ccccc34)C3C(=O)N(c4ccc(OC)cc4)C(=O)C3C2C1 (stereo unspecified) | -13.1% | -10.6 | 3.5 | 6.65 | 2.05% | 24.4%
Cn1ncc2c(=O)[nH]c(=S)[nH]c21 | -9.6% | -4.4 | -5.65 | -32.1 | -2.3% | 3.6%
CCOC(=O)C(=O)Cc1ccccn1 | -0.7% | -6.55 | -6.5 | -16.3 | 8.85% | -13.2%
C/C(CCC1CCCCC1)=N/NC(N)=O | 14.6% | 15.8 | 5.25 | 14.7 | 12.7% | -18.4%
CC(=O)Oc1cc(C(C)C)ccc1C | 26.7% | -3.75 | 18.1 | -1.4 | 0% | 15.4%
CCCNC(=S)N=Nc1c(O)[nH]c2ccccc12 | -46.2% | -55.8 | -25.1 | -31.5 | -22.2% | -11.2%

Compound | growth inhibition [1] | growth inhibition [2] [%] | growth inhibition [3] [%] | growth inhibition [4] [%] | growth inhibition [5] | growth inhibition [6]
C/C=C(/C)C(=O)OC1CC(C)=CC(OC(=O)/C(C)=C\C)[C@]2(C)C1[C@](O)(C(C)C)C[C@H]2OC(C)=O (stereo partly specified) | 41% | 20.6 | 28.2 | 30.2 | 24.9% | 49.4%
Cc1c2cnccc2c(C)c2c1c1ccccc1n2CCCCCCCl | 94.5% (active) | 69 | 49.8 | 66 | 95.7% (active) | 98.5% (active)
NS(=O)(=O)c1ccc(N2C(=O)C3C(C2=O)C2(Cl)C(Cl)=C(Cl)C3(Cl)C2(Cl)Cl)cc1 (stereo unspecified) | -6.4% | -6.95 | 3.25 | 15.1 | -4.7% | 20.6%
CN(C)C1C(CO)C(CO)C1(C)C (stereo unspecified) | -5.5% | -8.5 | -3.9 | -11.9 | -2.25% | -7.55%
COC(=O)C1=C(C)N(NC(=O)c2ccccc2)C(C)(O)C12CCOC2=O (stereo unspecified) | 1.25% | -8.35 | 5.85 | -53 | -9.65% | -5.15%
Cc1cc(C)c2c(c1)Nc1ccccc1P2c1ccccc1 (stereo unspecified) | 11.2% | 14.2 | 48.2 | 31.1 | 44.6% | 53.6%
CSCCC(NC(=O)C(CC(C)C)NC(=O)CNC(=O)OC(C)(C)C)C(=O)N(C)C (stereo not drawn) (Boc-Gly-Leu-Met-NMe2; configuration not given here) | 6.6% | -5.15 | -3.9 | -2.8 | -0.1% | -3%
COc1ccc(N=Cc2ccc(OC(=O)c3ccccc3)c(OC)c2)cc1 | 2.15% | 0.5 | 0.55 | -0.8 | 13.3% | -23.5%
Oc1ccc2ccccc2c1/C=N/N=C/c1c(O)ccc2ccccc12 | 31.4% | -14.6 | 53.8 | 20.9 | 6.4% | 3.8%
CC(=O)c1ccc(N2C(=O)CC(NC3CCCCC3)C2=O)cc1 (stereo unspecified) | -7.4% | 7.1 | 9.45 | -2.15 | 1.65% | -17.4%
Cc1ccc(S(=O)(=O)NNc2nc(N3CCCCC3)nc(N3CCCCC3)n2)cc1 | -1.25% | -2.4 | 8.2 | -17.9 | -4.85% | 19.6%
O=C(NNC1=NCCCCN1)Nc1ccc(Cl)cc1 | 20.9% | 6.8 | 26.4 | 7.4 | 16.6% | 5.95%
O=C(CCCCCCC(=O)C[N+]12CCC(CC1)C(O)C2)C[N+]12CCC(CC1)C(O)C2 (stereo unspecified) | 39.1% | 4.2 | 21.1 | 0.5 | 3.6% | 15.6%
Cc1ccc2cccc(CCOC(=O)c3ccc([N+](=O)[O-])cc3)c2c1 | -13.5% | -19.1 | -15.3 | -19.1 | -8.35% | 4.7%
N#CCCC1C(=O)CCCC1=O | 0.2% | 9.2 | -0.85 | -13.6 | 6.9% | 12.9%
CC(=O)c1cc2c(cc1C)C(C)(C)CCC2C (stereo unspecified) | -0.75% | -24.8 | -7.3 | -5 | 7.35% | 2.3%
O=C1c2ccccc2C(=O)C2C3c4ccccc4C(c4ccccc43)C12 (stereo unspecified) | -60.4% | -61 | -53.8 | -9.2 | -54.7% | -57.5%
CCC/C(=N/NC(=O)C1CCCO1)c1ccccc1 (stereo unspecified) | -1.8% | 18.4 | 16.6 | -4.2 | 7.5% | 26%
Cc1c([N+](=O)[O-])cc(C(C)(C)C)c(OC(=S)N(C)C)c1[N+](=O)[O-] | 26.9% | 23.4 | -1.75 | 18 | 14.7% | 0.7%
Nc1ccc(Cn2cnc3c(=O)[nH]cnc32)cc1 | -11.7% | -6.45 | 7.7 | -45.9 | 6.85% | -5.4%
